# High-throughput results (PubChem)
# Rows were chosen to be rich in hits. Some 2% of all compounds tested hit in one or more screens of this group.
# LDHA block = qHTS assay for inhibitors of human lactate dehydrogenase. purified LDHA, NADH/diaphorase-resazurin fluorescence; stronger effect = lower value. activity change, % (values are at about 110 or 230 µM). 480,000 compounds, 0.15% hits; in the data active = activity change below about -30%; inconclusive = mostly about -25% to -30%;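 note: plate controls were DMSO wells for no effect and wells without enzyme for full effect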
#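 Resorufin fluorescence (ex540/em590), read at 0 and 20 min after diaphorase/resazurin addition, reports the NADH left after a 5 min room-temperature reaction of 2 nM human LDH5 with 0.06 mM NADH and 0.2 mM pyruvate.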
# FUS suppressor = qHTS for Suppressors of FUS Proteinopathy: Primary screen using FUS-linked yeast assay. S. cerevisiae FUS-expressing, growth rescue, OD600, 24 h. Potency, µM (series often up to 76.6 µM), actives largely listed as activators. 390,000 compounds, 0.24% hits. AID 1347120, 2019;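 note: potency is the fitted concentration of half-maximal effect; plate controls were DMSO vehicle for no effect and reference control for full effect; nearly all actives have a fitted effect of over 55% in size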
#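 Restored growth of FUS-toxic S. cerevisiae, read as 600 nm absorbance after 24 h at 30C in galactose medium (starting OD 0.005). Controls CP55940 and DMSO.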
# IDH1 R132H inh = qHTS for Inhibitors of mutant isocitrate dehydrogenase 1 (IDH1): qHTS | Potency, µM (top dose mostly 76.6 µM), without a hit: top-dose activity change, negative = inhibition, hits mostly inhibitors | 390,000 compounds, 0.093% hits | IDH1-R132H enzyme, NADPH consumption, diaphorase/resazurin fluorescence | Isocitrate dehydrogenase [NADP] cytoplasmic (Homo sapiens), O75874; note: potency is the fitted concentration of half-maximal effect; % is set by controls: 0 for no effect and ±100 for the full control effect; nearly all actives have a fitted effect of over 65% in size
# Target sequence (O75874 whole entry R132H, stated change not applied): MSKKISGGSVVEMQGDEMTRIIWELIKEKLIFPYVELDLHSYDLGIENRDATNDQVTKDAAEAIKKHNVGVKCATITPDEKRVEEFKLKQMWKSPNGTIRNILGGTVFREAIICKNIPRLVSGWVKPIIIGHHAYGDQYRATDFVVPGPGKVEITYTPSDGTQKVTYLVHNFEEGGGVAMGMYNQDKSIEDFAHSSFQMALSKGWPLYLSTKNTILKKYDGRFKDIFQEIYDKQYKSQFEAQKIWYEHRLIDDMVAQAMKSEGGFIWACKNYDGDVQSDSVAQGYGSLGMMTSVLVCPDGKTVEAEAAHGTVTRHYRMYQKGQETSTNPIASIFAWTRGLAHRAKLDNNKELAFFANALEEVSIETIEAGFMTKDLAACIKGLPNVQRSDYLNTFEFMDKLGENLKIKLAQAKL
#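 IDH1-R132H (0.5 ug/mL) preincubated 30 min with compound, then NADPH (0.016 mM) and alpha-KG (2 mM) added; 80 min at RT, pH 7.5. Remaining NADPH coupled via diaphorase/resazurin to fluorescence (540/590 nm); concentration-response curves normalized to no-enzyme control.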
# Abeta rescue = qHTS for compounds that reverse cellular toxicity of Amyloid beta (A-beta) peptide in yeast: Primary Screen; yeast expressing A-beta42, growth rescue, OD600, 48 h; response scale: 0% DMSO, 100% iron-clioquinol control; Potency, µM (highest dose often 46.1 µM), most hits filed as activators; 410,000 compounds, 0.063% hits; note: potency is the fitted concentration of half-maximal effect; nearly all actives have a fitted effect of over 55% in size
#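 Yeast A-beta toxicity model in growth medium with pinned compounds, 48 h at 30 C; growth read as absorbance at 600 nm. Normalized to FeCl3/clioquinol equimolar mix (positive) and DMSO (negative).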
# aSyn yeast inh = qHTS of alpha-syn Inhibitors | Yeast expressing alpha-synuclein, growth rescue, BacTiter-Glo, 24 h | Potency, µM (top dose mostly 46.1 µM), for the others: at the top dose growth rescue (activation), usual class: activators | 370,000 compounds, 0.14% hits; note: potency is the fitted concentration of half-maximal effect; % of control where 0% means no effect; nearly all actives have a fitted effect of over 65% in size
#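 Screening used galactose-induced yeast with toxic alpha-synuclein levels, exposed to compound for 24 hr at 30 deg C. Cell growth, read with BacTiter-Glo luminescence, gave the measured signal.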
# TDP43 rescue = qHTS of TDP-43 Inhibitors. TDP-43 expressing yeast growth rescue, BacTiter-Glo, 24 h. 410,000 compounds, 1.8% hits. Potency, µM (top dose mostly 46.1 µM), for the others: at the highest dose growth rescue (activation), usual class: activators. AID 652104, 2013; note: potency is the fitted concentration of half-maximal effect; % of control where 0% means no effect; nearly all actives have a fitted effect of over 50% in size
#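 Cell-based yeast growth screen: TDP-43 expression induced in galactose, inoculum OD600=0.02 after raffinose pregrowth to mid-log. Read-out BacTiter-Glo luminescence at 24 hr, 30 deg C; inhibition of toxicity seen as signal increase.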
# * hit, by the source's call; i = inactive; ? = inconclusive; . = no result shown; [ ] = remark or other dose. Unless noted, calls come from the whole dose curve; as a rule, active = well fitted curve in the direction sought with a large enough effect; inconclusive = small, poorly fitted or top-dose-only effect, or another doubt; inactive = no such curve, though single readings can be large; an effect the other way counts as inactive or inconclusive.
SMILES,LDHA block,FUS suppressor,IDH1 R132H inh,Abeta rescue,aSyn yeast inh,TDP43 rescue
O=C(Nc1nnc(-c2ccc(F)cc2)o1)c1cccc([N+](=O)[O-])c1,3,i,1%,?,?,11µM*
CCc1nnc(NC(=O)c2ccc3ccccc3n2)s1,-1,i,1%,i,6%,32µM*
CCCOc1ccc(CNC(=O)CCCN2C(=O)CSc3c2c(C)nn3-c2ccccc2)cc1,0,?,11%,i,.,18µM*
CCCC(C)NC(=O)c1ccc(OCc2ccc(Cl)cc2)c(OC)c1 (stereo not given),-7,i,-4%,i,0%,22µM*
CNS(=O)(=O)c1cc(-c2n[nH]c(=O)c3ccccc23)ccc1C,-2,.,.,.,.,.
COc1ccccc1OCc1nc(C#N)c(NCc2ccc3c(c2)OCO3)o1,0,.,.,.,.,.
COc1cnc(-c2ccccn2)nc1Oc1ccccc1Cl,-1,i,-2%,i,4%,0%
COc1ccccc1NC(=O)c1cc(-c2ccccn2)nc2ccccc12,-3,.,.,.,.,.
O=C(CN1N=C(C(F)(F)F)CC1(O)c1ccc([N+](=O)[O-])cc1)c1ccccc1 (stereo not given),-4,i,7%,i,16%,16µM*
Cc1cccc(C(=O)C(Cl)C(=O)c2cccc(C)c2)c1,7,.,.,.,.,.
COC(=O)c1ccc2c(c1)C(C)(C)C(/C=C/c1ccccc1O)=[N+]2C,5,i,35µM*,i,-34%,-49%
CCOc1ccc(C(=O)Nc2cc(-c3nc4ccccc4[nH]3)ccc2Cl)cc1[N+](=O)[O-],-3,.,-2%,i,-14%,4µM*
Cc1ccccc1-c1cc(-c2ccccc2O)n[nH]1,3,i,5%,i,7%,11µM*
Cc1cccc(C)c1NC(=O)Cc1c(C)nc2nc(-c3cccs3)nn2c1C,13,.,.,.,.,.
Cc1ccc(CNC(=O)c2oc3ccc(S(=O)(=O)N4CCC5(CC4)OCCO5)cc3c2C)cc1,-1,25µM*,7%,i,4%,-8%
COc1ccc(CNC(=O)c2cc(-c3cccs3)on2)cc1,-3,i,-1%,i,-4%,5.6µM*
CCc1nnc(NC(=O)c2ccc(S(=O)(=O)N3CCCC(C)C3)cc2)o1 (stereo not given),2,i,-17%,?,22µM*,?
COC(=O)c1ccccc1NC(=O)c1ccc(N2CCCN(Cc3ccccc3F)C2=O)cc1,12,.,.,.,.,.
CC(C)[C@@H]1Cc2[nH][nH]c(=O)c2[C@H](c2ccc(F)cc2)O1,-3,i,.,i,-9%,11µM*
Cc1ccc2nc(/C(C#N)=C/c3ccc(-c4ccccc4C(=O)O)o3)[nH]c2c1,-5,i,-1%,i,0%,13%
COc1ccc(NC(=O)c2cc(-c3cc(Cl)ccc3OC)n[nH]2)cc1OC,1,i,.,i,-2%,0%
COc1ccc(-c2nc(C)c(CCNC(=O)c3cccc(C)c3)s2)cc1OC,-5,i,-4%,i,-6%,22µM*
Cn1c2ccccc2c(=O)c2ccc(C#Cc3ccc(N)cc3)cc21,1,?,10%,i,14%,11µM*
CCc1nnc(NC(=O)c2cc(=O)c3ccccc3o2)s1,4,.,.,.,.,.
COc1ccc(C(=O)O/N=C(\N)c2ccc(Br)cc2)cc1,-1,i,8%,i,-26%,2.5µM*
SMILES,LDHA block,FUS suppressor,IDH1 R132H inh,Abeta rescue,aSyn yeast inh,TDP43 rescue
CN(C)c1cccc(NC(=O)C2Cc3c(-c4ccc(Cl)cc4)ccnc3O2)c1 (stereo not given),-1,?,.,i,13%,?
CN(C)S(=O)(=O)c1ccc(NC(=O)c2ccc3ncsc3c2)cc1,-3,i,0%,i,18%,-2%
CO/N=C1\CCn2c1c(C)c1ccccc12,0,i,4%,i,0%,-13%[1.82 µM]
COCc1cc(OC)nc(-c2csc(C)n2)n1,-1,i,-9%,16µM*,4%,24%
CC(C)Oc1ccc(F)cc1-c1cc(C(=O)NC2CCCCC2)[nH]n1,-6,i,.,i,-7%,16µM*
O=S(=O)(Nc1ccc(N2CCOCC2)cc1)c1ccc(F)cc1,-4,i,-2%,i,1%,17%
COc1ccc2c(C)cc(=O)oc2c1C,-6,i,6%,i,2%,10%
CCN(CC)c1ccc(NC(=O)CCc2c[nH]c3ccccc23)cc1,1,.,.,.,.,.
Cc1cccc(NC(=O)c2cc(-c3cc(C)ccc3O)n[nH]2)c1,0,i,0%,i,-4%,-1%
CC(C)Cn1c(-c2ccc(Br)cc2)c[nH]c1=S,-15,i,0%,3.2µM*,10%,-15%[0.397 µM]
CCCC1C2CN(C(C)=O)CC=C2C(C#N)=C(N)C1(C#N)C#N (stereo not given),4,i,-8%,i,-5%,-6%
NC(N)=NCc1ccc(F)cc1,-1,.,.,.,.,.
Cc1ccnc(Nc2nc(-c3ccc(O)cc3)cs2)c1,-6,i,7%,i,-16%,13µM*
COc1ccc(OC)c(NC(=O)c2ccc(OC3CSC3)cc2)c1,3,i,4%,?,-10%,13µM*
O=S(Cc1ccc(Br)cc1)Cc1nnc(SCc2ccc(Cl)cc2)n1-c1ccccc1 (stereo not given),3,.,2%,i,?,6.3µM*
Cc1cccc(N2CCN(C3=NC(=O)C(=C4CCCCC4)S3)CC2)c1,0,i,7%,i,.,7.1µM*
C[C@H](NC(=O)OC(C)(C)C)C(=O)N/N=C/C1=Cc2ccccc2OC1,-2,i,2%,i,-4%,8%
COc1ccc(CC(=O)Nc2ccc3nc(Nc4cccc(Cl)c4)cc(C)c3c2)cc1,-1,?,3%,i,.,?
COc1ccc(C2CC(=O)N(C)c3ccccc3S2)cc1 (stereo not given),-10,i,11%,i,18%,13µM*
O=C(O)C/C(=C/c1csc(-c2ccc(F)cc2)n1)c1nc2ccccc2s1,-4,.,.,.,.,.
Cc1cccc(C)c1Cn1c(C)c(C(=O)NCc2ccc([N+](=O)[O-])cc2)sc1=O,-9,?,.,i,9%,11µM*
Cc1onc(C(=O)Nc2cccc(C(F)(F)F)c2)c1[N+](=O)[O-],-5,i,20%,i,-13%,13µM*
